Screening results deposited in PubChem BioAssay by several laboratories.
APP 5'UTR act: activates APP 5'UTR luciferase reporter. activation, % at 2 µM. actives 1% (n = 190,000). SH-SY5Y APP 5'UTR luciferase reporter, luminescence; zero percent = DMSO vehicle wells;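 active = activation above a set limit, based on mean plus 3 SD of controls, cut at about 140% in these data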
hcDAF-12 act: H. contortus DAF-12 activation, primary screen; HEK293 hcDAF-12 lit1-tk-luc reporter, luminescence; 0% DMSO, 100% Δ7-dafachronic acid; activation, % at 6.8 µM; actives 1.4% (n = 370,000);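 active = activation above the mean of all tested compounds plus 3 SD, cut at about 5.5% in these data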;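 note: 100% = response to 3 µM Δ7-dafachronic acid high control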
hgDAF-12 ag: agonists of H. glycines DAF-12 nuclear receptor. HEK293 GAL4-hgDAF12 UAS-luciferase reporter, agonist luminescence; normalized to butyrate control. activation, % at 6.8 µM. actives 1.8% (n = 370,000). AID 687014;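 active = activation above a cutoff set at the mean of all screened compounds plus 3 SD, cut at about 10% in these data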;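 note: 0% = DMSO wells and 100% = sodium butyrate wells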
NF-kB expr up: raises NF-kB expression in human neuronal cells | actives 1.6% (n = 190,000) | fold change at 12.5 µM | NF-kB reporter expression; stronger effect = higher value; in the data active = fold change above about 3.3
ssDAF-12 act: activates DAF-12 receptor from parasite S. stercoralis | HEK293 ssDAF-12/GRIP1 lit1-tk-luc reporter, luminescence; % of 3 µM dafachronic acid response | activation, % at 6.8 µM | actives 1% (n = 370,000) | AID 652126;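 active = activation above the mean over all tested compounds plus 3 SD, cut at about 0.9% in these data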;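 note: 0% = DMSO-only wells and 100% = 3 µM delta7-dafachronic acid wells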
An asterisk follows results filed as active; / = not tested or not shown; ! = not confirmed by another sample. Sampled rows, rich in hits. Any-hit rate of the full collection: about 3.4%.

SMILES	APP 5'UTR act	hcDAF-12 act	hgDAF-12 ag	NF-kB expr up	ssDAF-12 act
COCc1cc(C)nc(SCc2nc3ccccc3c(=O)[nH]2)c1C#N	8.0	0.3	1.2	1.3	-1.2
CCN(C(=O)[C@@H](C)[C@@H](O)c1ccc2ccccc2c1)c1ccccc1	/	-1.3	-0.9	/	-0.8
O=C(N/N=C/C(Br)=C\c1ccccc1)c1cccs1	/	4.0	9.1	/	-0.2
O=C(NC(=S)Nc1ccc2ncccc2c1)c1ccccc1	60.4	3.2	11.8*	1.08	-0.9
O=[N+]([O-])c1ccccc1Nc1nc(-c2cccnc2)cs1	/	5.6*	4.5	/	0.0
CCc1cc2c(=O)c(-c3cscn3)coc2cc1O	47.1	5.7*	10.9*	2.29	1.0*
Cc1cc(-c2nc3ncccc3o2)ccc1N	43.4	0.3	8.7	1.8	-0.8
Cn1cccc1-c1nc2ccc([N+](=O)[O-])cc2[nH]1	/	2.6	11.4*	/	-0.6
O=C(O)c1cccc(-c2noc(-c3cccc(Cl)c3)n2)c1	/	4.2	13.0*	/	0.3
O=C(O)c1cccc2cc(-c3ccccc3)oc(=O)c12	/	-0.6	1.7	/	-1.3
Cc1c(C(=O)OCCOC(C)C)[nH]c2c1C(=O)CC(c1ccco1)C2 (centres undefined)	-96.1	/	/	3.49*	/
CCOC(=O)c1c(C)[nH]c(C(=O)OCCOc2ccccc2C)c1C	117.9	3.7	10.9*	3.37*	-0.2
CCCc1nc2ccc(C)cn2c1Cc1cccc(Cl)c1	/	5.6*	7.9	/	1.6*
C[N+](C)(C)CCOC(=O)CCC(=O)OCC[N+](C)(C)C	/	-1.0	11.1*!	/	-0.7
COC(=O)/C(=C\c1cc(OC)c(OC)c(OC)c1)c1nc2ccccc2[nH]1	19.6	-1.2	1.2	1.89	-2.1
CCCc1cc(=O)n2[nH]c(-c3ccc(Br)cc3)cc2n1	58.3	5.6*	5.7	2.07	1.1*
Cc1ccc2nc3sc(-c4nnc(-c5ccccc5[N+](=O)[O-])o4)c(N)c3cc2c1	-5.0	/	/	0.9	/
CSC1=NC(=O)/C(=C/c2ccc(SC)cc2)S1	16.8	2.5	12.8*	1.84	-1.2
CCOc1ccc(CCNC(=O)Cc2ccc(NC(=O)C3=C(C)OCCS3)cc2)cc1	/	0.4	2.7	/	-1.0
Cc1cc(C)cc(NC(=O)C2(C(=O)C3CC3)CC(c3ccccc3C(F)(F)F)=NO2)c1 (centres undefined)	/	-0.1	-1.0	/	-1.3
Cc1cc(NC(=O)c2ccc([N+](=O)[O-])o2)ccc1NC(=O)c1ccco1	-79.0	1.1	-5.5	5.09*	-2.0
Cc1cc(C(=O)Nc2ccc(F)cc2)n(-c2ccccc2)n1	/	-1.3	0.0	/	-0.8
O=C(CSc1nc(=O)n2ccccc2n1)Nc1cccc2ccccc12	/	1.7	1.6	/	1.0*
C=CCN1C(=O)[C@H](CC(=O)N2CCCC2)[C@@]2(C(=O)OCC)CCCC=C12	/	-1.0	3.4	/	-0.8
COc1ccc(O)c(-c2cc(-c3cccc(Br)c3)n[nH]2)c1	84.7	3.2	5.9	3.43*	0.0
SMILES	APP 5'UTR act	hcDAF-12 act	hgDAF-12 ag	NF-kB expr up	ssDAF-12 act
O=C(Nc1nc(-c2ccccn2)cs1)c1ccc2c(c1)OCCO2	109.6	1.5	10.5*	2.73	-0.5
CC(=O)c1sc(NC(=O)c2ccc(C)c(C)c2)nc1C	172.2*	2.0	13.0*	2.89	-1.2
Cc1ccc2c(c1)C(CS(=O)(=O)NCc1ccc(F)cc1)NC2 (centres undefined)	/	0.3	2.0	/	-0.8
O=C(N/N=C/c1ccccc1)c1[nH]c2ccc(Br)cc2c1-c1ccccc1	-88.5	0.4	1.0	0.93	0.3
N#C/C(=C(/O)COC(=O)CSc1ccc2ccccc2c1)c1nc2ccccc2[nH]1	8.2	0.4	-3.7	3.46*	-0.7
O=C(COC(=O)c1c(F)cccc1Cl)NC1CCCC1	/	0.8	6.8	/	0.1
O=C(Nc1ccc(F)cc1)Nc1ccccc1F	58.3	2.9	11.1*	1.01	-0.8
CC1(C)CC(=O)C2=C(C1)OC(N)=C(C#N)C21C(=O)N2CCCc3cccc1c32 (centres undefined)	-5.5	0.0	-0.8	0.96	1.0*
CC(C)C[C@@H](CO)N1Cc2nnn(Cc3ccccc3)c2-c2ccccc2S1(=O)=O	/	-0.6	0.0	/	-1.6
O=C(c1ccccc1)C1CCN(c2ncnc3sccc23)CC1	/	-6.5	-8.5	/	-2.6
CCc1nnc(NC(=S)Nc2ccccc2)s1	48.6	4.2	11.9*	3.34*	0.0
COc1ccc(/C=C2\COc3ccccc3C2=O)c(OC)c1	/	1.4	7.0	/	-0.3
CCN(C(=O)c1cc2ccccc2oc1=O)c1ccccc1	104.9	3.2	9.1	4.66*	0.3
Cc1ccc(Cc2cnc(NC(=O)c3ccco3)s2)cc1	128.0	5.9*	13.2*	7.41*	0.9
CCC(C)c1ccc(NC(=O)c2ccco2)cc1 (centres undefined)	/	2.7	11.3*	/	0.3
Nc1nc(N)c(N=O)c(OCC2CCCCC2)n1	/	0.5	12.1*	/	-0.4
Cc1cccc(NC(=O)CSc2nc(=O)n3ccccc3n2)c1C	/	1.0	-0.4	/	-0.9
Cc1ccc(C(=O)Cn2cnc3ccccc3c2=O)cc1C	28.3	3.7	8.6	3.33*	-0.9
Cc1nc2ccc(Br)cn2c1C(=O)N/N=C\c1ccccc1[N+](=O)[O-]	-3.5	6.2*	10.5*	1.11	0.3
COc1ccc(C=NNC(=O)CCCC(=O)NN=Cc2ccc(OC)c(OC)c2)cc1OC	/	-1.1	0.5	/	0.5
COc1ccc(C(=O)CSc2nnc(-c3cccnc3)n2-c2ccccc2)cc1	/	0.6	4.1	/	-1.7
CCN(C(=O)c1cc2ccccc2oc1=O)c1cccc(C)c1	6.1	1.5	2.7	1.25	-1.3
CCOc1ccc(NC(=O)C/C(C)=N/NC(=O)c2cnccn2)cc1	/	3.0	5.5	/	-0.8
Nc1cc(C(F)(F)F)ccc1Nc1ccccc1	2.9	0.6	1.0	1.25	0.9*
CCCCOc1cccc(C(=O)NCCc2ccccc2-c2ccccc2CCC(=O)NCc2ccccc2)c1	/	0.6	2.9	/	-1.4
COc1ccc(C(=O)N/N=C/c2ccc(SC)cc2)cc1	3.1	-2.4	11.5*	1.17	-0.6
O=C(Nc1nc2ccccc2[nH]1)C1CC1	10.3	1.1	9.1	0.94	-1.0
C[C@@H]1COc2cc(Br)ccc2S(=O)(=O)N1Cc1cn(Cc2ccc(C(F)(F)F)cc2)nn1	/	0.0	0.2	/	-1.4
CC(C)(C)c1csc(NC(=O)c2ccc(Br)o2)n1	/	-1.0	2.8	/	0.2
Cc1c(NC2=C(Cl)C(=O)N(c3ccccc3Cl)C2=O)c(=O)n(-c2ccccc2)n1C	-16.9	5.1	0.9	1.7	0.9*
